Assay results published in publication PMC4336329 (PLoS ONE, 2015).
Among all 310,000 compounds or so, about 14,000 (4.5%) showed an effect of 50% or more. Effects have a minus sign here. This excerpt belongs to a sample that is enriched for strong results.

biological target: human ether-à-go-go-related gene (hERG) potassium channel (human, UniProt Q12809); assay: primary screen, population patch clamp on CHO cells stably expressing hERG; higher = less effect of the substance
Description: Briefly, Chinese hamster ovary (CHO) cells stably expressing the hERG channel were dislodged from tissue culture flasks and dispensed into PPC plates. […] During the recording, background leak currents were estimated by a 100 ms step to -80 mV from an initial holding potential of -70 mV and subtracted from the subsequent current measurement. The campaign was conducted in two phases using slight differences in recording protocol. In the first phase, the initial voltage pulse used a 100 ms step to -30 mV from a holding potential of -70 mV, a 2 s conditioning step to +25 mV, and a 2 s test step to -30 mV. During the second phase of the screen, the potential during the conditioning step was raised to +45 mV. In both phases of the campaign, a secondary voltage pulse was applied using the same parameters as the second phase initial pulse. The initial and secondary pulses were applied in the absence of compound, and upon application of 1 μM and 10 μM test concentrations. […]
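Further: peak tail current of the secondary pulse compared with the same well before compound.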

human ether-à-go-go-related gene (hERG) potassium channel, sequence (Q12809 whole entry, looked up): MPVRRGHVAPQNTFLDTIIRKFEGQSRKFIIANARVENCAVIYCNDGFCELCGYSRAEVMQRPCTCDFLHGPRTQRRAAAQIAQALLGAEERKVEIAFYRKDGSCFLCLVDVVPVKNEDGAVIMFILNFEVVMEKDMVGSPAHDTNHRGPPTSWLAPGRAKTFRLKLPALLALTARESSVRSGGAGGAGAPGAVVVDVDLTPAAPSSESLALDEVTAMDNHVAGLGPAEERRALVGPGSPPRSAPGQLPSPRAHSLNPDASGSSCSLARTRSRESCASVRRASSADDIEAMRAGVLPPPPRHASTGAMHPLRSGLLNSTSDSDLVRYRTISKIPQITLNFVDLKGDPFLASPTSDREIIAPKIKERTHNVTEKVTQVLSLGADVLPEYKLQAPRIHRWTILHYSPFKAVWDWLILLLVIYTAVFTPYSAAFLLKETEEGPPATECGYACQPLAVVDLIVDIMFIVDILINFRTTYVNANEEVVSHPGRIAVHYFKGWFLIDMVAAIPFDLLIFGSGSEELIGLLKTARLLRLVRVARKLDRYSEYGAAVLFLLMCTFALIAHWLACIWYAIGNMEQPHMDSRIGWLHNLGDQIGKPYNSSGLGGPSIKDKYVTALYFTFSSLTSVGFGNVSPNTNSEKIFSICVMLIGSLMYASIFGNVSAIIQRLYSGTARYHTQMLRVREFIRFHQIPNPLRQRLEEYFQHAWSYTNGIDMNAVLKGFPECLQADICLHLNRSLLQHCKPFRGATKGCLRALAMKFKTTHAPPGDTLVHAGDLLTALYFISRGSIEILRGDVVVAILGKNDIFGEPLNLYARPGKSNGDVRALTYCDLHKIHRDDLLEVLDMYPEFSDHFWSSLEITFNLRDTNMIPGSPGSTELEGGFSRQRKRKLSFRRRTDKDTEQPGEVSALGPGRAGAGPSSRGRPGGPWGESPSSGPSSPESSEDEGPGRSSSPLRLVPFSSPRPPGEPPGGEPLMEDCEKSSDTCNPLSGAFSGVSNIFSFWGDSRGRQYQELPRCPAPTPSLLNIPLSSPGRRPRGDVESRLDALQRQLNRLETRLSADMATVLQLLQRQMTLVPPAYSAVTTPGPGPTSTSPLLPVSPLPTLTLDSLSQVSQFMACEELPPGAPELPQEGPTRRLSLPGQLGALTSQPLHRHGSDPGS

Q: How did the “hERG current change (%, negative = inhibition) at 10uM” value turn out when Cc1nc2nc[nH]n2c(=O)c1CCC(C)C was run?
A: The value was 4.34%.

Q: For COc1ccc(C(=O)N/N=C(/C)c2cccc(NC(=O)c3ccncc3)c2)cc1OC, which “hERG current change (%, negative = inhibition) at 10uM” value is on record?
A: Its value is 8.48%.

Q: CN1Cc2c(N3CCOCC3)nc(SCCC#N)c(C#N)c2CC1(C)C was tested. Which “hERG current change (%, negative = inhibition) at 10uM” value did it give?
A: The value was -2.45%.

Q: How did the “hERG current change (%, negative = inhibition) at 10uM” value turn out when Cc1oncc1C(=O)NC(C)C was run?
A: Its value is -3.53%.

Q: Which “hERG current change (%, negative = inhibition) at 10uM” value does the source give for O=C1c2cccc(OCC(=O)N3CCCc4ccccc43)c2CCN1Cc1ccc(Br)cc1 here?
A: Its value is 6.7%.

Q: For C=CCc1ccc(OCC(O)CO)c(OC)c1 (stereo not shown), which “hERG current change (%, negative = inhibition) at 10uM” value is on record?
A: Its value is 11.6%.

Q: CCOc1cc(N2CCOCC2)c(OCC)cc1NC(=O)CN1C(=O)NC2(CCc3ccccc32)C1=O (stereo not shown) was tested. Which “hERG current change (%, negative = inhibition) at 10uM” value did it give?
A: Its value is -44.5%.

Q: Which “hERG current change (%, negative = inhibition) at 10uM” value does the source give for CCOC(=O)C1(Cc2ccccc2)CCN(Cc2ccc3c(c2)OCCO3)CC1 here?
A: Its value is -33.1%.

Q: Cn1cccc1CC(=O)NNC(=S)NC(=O)c1ccccc1Br was tested. Which “hERG current change (%, negative = inhibition) at 10uM” value did it give?
A: The value was 13.1%.

Q: With COc1cccc(C(=O)C2=NN(C(C)=O)CC2c2ccco2)c1 (stereo not shown) as the compound, how does the “hERG current change (%, negative = inhibition) at 10uM” value read?
A: Its value is -15.8%.

Q: With COc1ccc(C(=O)NC2CC2)cc1OC1CCN(Cc2ccc(Cl)cc2)CC1 as the compound, how does the “hERG current change (%, negative = inhibition) at 10uM” value read?
A: The value was -78.8%.

Q: For O=C(Nc1cnn(Cc2ccc(Cl)cc2)c1)c1ccc([N+](=O)[O-])cc1, which “hERG current change (%, negative = inhibition) at 10uM” value is on record?
A: Its value is -31.4%.

Q: For COc1ccc(Nc2nc(N)c(C(=O)c3ccc(F)cc3)s2)cc1, which “hERG current change (%, negative = inhibition) at 10uM” value is on record?
A: The value was 25.9%.

Q: With COc1ccccc1OCC(=O)Nc1cccc(S(=O)(=O)NC2=NCCCCC2)c1 as the compound, how does the “hERG current change (%, negative = inhibition) at 10uM” value read?
A: The value was -4.65%.

Q: How did the “hERG current change (%, negative = inhibition) at 10uM” value turn out when O=C(c1ccc(Cn2cc(Cl)cn2)cc1)N1CCN(c2ccccc2)CC1 was run?
A: Its value is -58.4%.

Q: Which “hERG current change (%, negative = inhibition) at 10uM” value does the source give for Cc1ccc(S(=O)(=O)NNC(=O)C(O)(c2ccccc2)c2ccccc2)cc1 here?
A: Its value is 1.02%.

Q: How did the “hERG current change (%, negative = inhibition) at 10uM” value turn out when CCc1ccccc1NC(=O)CN1CCN(C(=O)CCC(=O)N2CCC(c3ccccc3)=N2)CC1 was run?
A: The value was -58%.

Q: With Cc1cc(C)nc(N2CCN(c3nnnn3-c3ccccc3)CC2)n1 as the compound, how does the “hERG current change (%, negative = inhibition) at 10uM” value read?
A: The value was 9.05%.

Q: With O=C(NN1CCOCC1)c1cc(-c2ccccc2)nc2ccccc12 as the compound, how does the “hERG current change (%, negative = inhibition) at 10uM” value read?
A: Its value is -8.03%.

Q: With CN1CCN(S(=O)(=O)c2ccc(N(C)Cc3ccc(OC(F)F)cc3)c([N+](=O)[O-])c2)CC1 as the compound, how does the “hERG current change (%, negative = inhibition) at 10uM” value read?
A: Its value is -60.8%.

Q: Which “hERG current change (%, negative = inhibition) at 10uM” value does the source give for CN(C(=O)/C=C/c1ccccc1)C1CCS(=O)(=O)C1 (stereo not shown) here?
A: The value was -0.518%.

Q: O=C(NCCN1C(=O)S/C(=C\c2cccnc2)C1=O)c1cccc(OC(F)F)c1 was tested. Which “hERG current change (%, negative = inhibition) at 10uM” value did it give?
A: The value was -48.7%.

Q: For CC1(C)CC(=O)C2=C(C1)Nc1ccccc1N=C2.Cl, which “hERG current change (%, negative = inhibition) at 10uM” value is on record?
A: Its value is -8.52%.

Q: How did the “hERG current change (%, negative = inhibition) at 10uM” value turn out when Cn1c(SCC(=O)N2CCN(c3cccc(Cl)c3)CC2)nnc1-c1ccncc1 was run?
A: The value was -55.9%.

Q: With Cc1ccc(N(CC(=O)N2CCCCCC2)S(=O)(=O)c2ccccc2)cc1 as the compound, how does the “hERG current change (%, negative = inhibition) at 10uM” value read?
A: Its value is -25.3%.

Q: How did the “hERG current change (%, negative = inhibition) at 10uM” value turn out when O=P(O)(Oc1ccccc1)OC(c1ccccc1)C(F)(F)C(F)(F)F (stereo not shown) was run?
A: Its value is 27.3%.

Q: For CCOC(=O)Nc1c(O)ccc2oc(C)c(-c3ccccc3)c12, which “hERG current change (%, negative = inhibition) at 10uM” value is on record?
A: The value was -1.49%.

Q: CS(=O)(=O)c1nc(S(=O)(=O)c2ccc(Cl)cc2)c(N2CCC(C(N)=O)CC2)s1 was tested. Which “hERG current change (%, negative = inhibition) at 10uM” value did it give?
A: Its value is -61.8%.

Q: With O=C(Nc1nnc(-c2cccs2)o1)c1cccc(F)c1 as the compound, how does the “hERG current change (%, negative = inhibition) at 10uM” value read?
A: Its value is 11.8%.

Q: For CN(C(=O)COC(=O)c1ccccc1NC(=O)c1ccco1)C1CCS(=O)(=O)C1 (stereo not shown), which “hERG current change (%, negative = inhibition) at 10uM” value is on record?
A: The value was -62.3%.

Q: With CCOc1cccc2sc(N(CCN(CC)CC)C(=O)c3ccc(S(=O)(=O)N4CCCC4)cc3)nc12.Cl as the compound, how does the “hERG current change (%, negative = inhibition) at 10uM” value read?
A: Its value is -24.2%.

Q: Clc1ccc(-c2nnc(NCc3ccccc3)c3ccccc23)cc1 was tested. Which “hERG current change (%, negative = inhibition) at 10uM” value did it give?
A: Its value is -13.3%.

Q: Which “hERG current change (%, negative = inhibition) at 10uM” value does the source give for CC1(C)CC(=O)C=C(Nc2ccc3c(c2)OCCO3)C1 here?
A: Its value is 17.7%.

Q: With O=C(Oc1ccc(Br)cc1)c1cccc(S(=O)(=O)N2CCOCC2)c1 as the compound, how does the “hERG current change (%, negative = inhibition) at 10uM” value read?
A: Its value is -35.6%.

Q: For C/C(NC(=O)c1ccccc1F)=C1\C(=O)C[C@@H]2[C@H]1C2(C)C, which “hERG current change (%, negative = inhibition) at 10uM” value is on record?
A: Its value is -14.4%.

Q: CN1CCC(NC(=O)NC2CCCCC2)CC1 was tested. Which “hERG current change (%, negative = inhibition) at 10uM” value did it give?
A: The value was 11.9%.

Q: COc1ccc(C(NC(=O)c2cccnc2)c2cc(Cl)c3cccnc3c2O)cc1OC (stereo not shown) was tested. Which “hERG current change (%, negative = inhibition) at 10uM” value did it give?
A: Its value is 10.5%.

Q: With CCN(CC)S(=O)(=O)c1cccc(C(=O)NCC(=O)OCC(=O)NCc2ccccc2)c1 as the compound, how does the “hERG current change (%, negative = inhibition) at 10uM” value read?
A: Its value is -7.41%.

Q: For CCOC(=O)c1ccc(NC(=S)NCCCN2CCCCC2)cc1, which “hERG current change (%, negative = inhibition) at 10uM” value is on record?
A: Its value is -42%.

Q: COc1cc(CNCc2ccc(SC)cc2)cc(OC)c1 was tested. Which “hERG current change (%, negative = inhibition) at 10uM” value did it give?
A: Its value is -14.9%.

Q: Cc1ccc(-c2c(C(=O)N/N=C/C3CC=CCC3)nnn2-c2nonc2N)cc1 (stereo not shown) was tested. Which “hERG current change (%, negative = inhibition) at 10uM” value did it give?
A: Its value is 20.5%.

Q: For Cc1ccccc1OCCC(=O)N(CC(C)C)c1c(N)n(Cc2ccccc2)c(=O)[nH]c1=O, which “hERG current change (%, negative = inhibition) at 10uM” value is on record?
A: The value was -64.4%.

Q: For Cc1ccccc1CN1CCC(Oc2ccc(C(=O)N3CCCC3)cc2)CC1, which “hERG current change (%, negative = inhibition) at 10uM” value is on record?
A: The value was -13.7%.

Q: How did the “hERG current change (%, negative = inhibition) at 10uM” value turn out when CC1(C)Cc2c(cnn2-c2ccc(F)cc2)C(NC(=O)c2ccoc2)C1 (stereo not shown) was run?
A: Its value is -89.1%.

Q: C/C=C\C(=O)Nc1cccc(C2=NOC3(C2)C[C@@H](C(N)=O)N(C(=O)CCCCC)C3)c1 (stereo partly shown) was tested. Which “hERG current change (%, negative = inhibition) at 10uM” value did it give?
A: Its value is -31%.

Q: For CCOC(=O)C1CCN(C(=O)Cn2cnc3sc(C)c(S(=O)(=O)N4CCCCC4)c3c2=O)CC1, which “hERG current change (%, negative = inhibition) at 10uM” value is on record?
A: Its value is -35.5%.

Q: How did the “hERG current change (%, negative = inhibition) at 10uM” value turn out when Cc1csc(NC(=O)CSc2ccc(-c3ccccc3)nn2)n1 was run?
A: Its value is -66.9%.

Q: How did the “hERG current change (%, negative = inhibition) at 10uM” value turn out when O=C(O)CCCCCn1c(SCC(=O)c2ccc(O)c(O)c2)nc2ccsc2c1=O was run?
A: Its value is 32.2%.

Q: For CC(=O)c1cccc(NC(=O)c2ccco2)c1, which “hERG current change (%, negative = inhibition) at 10uM” value is on record?
A: The value was 7.09%.

Q: With COc1ccc(OC)c(NC(=S)NCc2cccnc2)c1 as the compound, how does the “hERG current change (%, negative = inhibition) at 10uM” value read?
A: The value was 8.59%.

Q: Which “hERG current change (%, negative = inhibition) at 10uM” value does the source give for Cc1sc2ncnc(N3CCC(C(=O)Nc4ccc(Cl)cc4Cl)CC3)c2c1C here?
A: The value was -7.65%.

Q: CCn1cc(CNCc2cn(-c3ccccc3C)nc2-c2ccc(OC)c(F)c2)cn1 was tested. Which “hERG current change (%, negative = inhibition) at 10uM” value did it give?
A: The value was -22%.
